# Compounds without any hit were thinned out: in the full panel of roughly 83,000, 20% have a hit.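 Method: cells in 96-well plates; compound added at one concentration; 48 h incubation; percent growth measured; values under 10 scored active.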 Values without a mark were called inactive. Calls of active or inactive are those of the source.
# What was measured:
# Test in all cases: NCI-60 one-dose screen, 48 h (100 = growth as untreated, 0 = no growth, -100 = all killed)
# Settings in all cases: 10 µM unless noted
# NCI-H23 lung = test system: NCI-H23 lung
# NCI-H226 lung = test system: NCI-H226 lung
# NCI-H322M lung = test system: NCI-H322M lung
# HOP-62 NSCLC = test system: HOP-62 NSCLC
# NCI-H460 lung = test system: NCI-H460 lung
# HOP-92 NSCLC = test system: HOP-92 NSCLC
# NCI-H522 lung = test system: NCI-H522 lung
# A549/ATCC NSCLC = test system: A549/ATCC NSCLC
# 786-0 renal = test system: 786-0 renal
# COLO 205 colon = test system: COLO 205 colon
Structure (SMILES),growth (NCI-H23 lung),growth (NCI-H226 lung),growth (NCI-H322M lung),growth (HOP-62 NSCLC),growth (NCI-H460 lung),growth (HOP-92 NSCLC),growth (NCI-H522 lung),growth (A549/ATCC NSCLC),growth (786-0 renal),growth (COLO 205 colon)
COC(=O)C1Cc2ccccc2CN1C(=O)c1ccc2c(c1)Cc1ccccc1-2 (stereo not given),35.9% [50 µM],45.3% [50 µM],68.2% [50 µM],76.6% [50 µM],34.4% [50 µM],48.5% [50 µM],18.5% [50 µM],27.3% [50 µM],54% [50 µM],32.2% [50 µM]
CCN1C(=O)N(CC)C2C1NN=c1s/c(=C\c3ccccc3F)c(=O)n12 (stereo not given),31.9%,48.5%,42.6%,35.1%,2.31% (active),40.3%,-8.42% (active),7.92% (active),20.6%,-9.98% (active)
Cc1ccccc1/C=C/C(=O)c1cccc(OCCCCOc2cccc(C(=O)/C=C/c3ccccc3C)c2)c1,94.6%,91.7%,92.1%,102%,98.1%,93.6%,85.8%,84.2%,96.4%,106%
CCN(CC)c1ccc(\C=N/N=C(N)/C(N)=N\N=C/c2ccc(N(CC)CC)cc2)cc1,94.9%,103%,105%,93.1%,109%,116%,92.2%,104%,113%,106%
O=C(/C=C/c1cccc(Cl)c1)c1cccc(OCCCOc2cccc(C(=O)/C=C/c3cccc(Cl)c3)c2)c1,89.2%,96.3%,106%,102%,103%,66.8%,87.4%,100%,98.8%,106%
O=C1C(Cl)=C(Nc2ccc(S(=O)(=O)N3CCOCC3)cc2)C(=O)c2ccccc21,83.5%,84.5%,99.8%,86.3%,94.9%,25.7%,21%,80.8%,71%,104%
COc1ccc(C(=O)N2c3ccccc3Sc3ccccc32)c(OC)c1,38%,31.3%,62.2%,48.4%,9.97% (active),31.3%,-9.67% (active),30.6%,28.6%,-11.4% (active)
CC(=O)n1nc(C(=O)OC(C)(C)c2ccccc2)c2ccccc21,94.2%,85.7%,87.9%,97.3%,100%,94.1%,85.5%,91.8%,96.8%,107%
CCOC(=O)n1ccn(C)c1=S,107%,109%,89.1%,60.5%,113%,104%,84.6%,101%,90.6%,31.9%
COc1ccc(/C=C(\C#N)n2nnc3cc(F)c(F)cc32)cc1,74.7%,101%,72.6%,49.6%,87.8%,72.3%,12.7%,51.7%,60.8%,38.2%
CC(=O)O[C@@H]1C[C@]2(C(C)C)O[C@@]1(C)[C@@H]1CCC(C)=C1[C@@H]2OC(=O)/C=C/c1ccccc1,95.3%,66.2%,93.4%,90.6%,94.2%,72.8%,73.3%,82.3%,87.6%,94.1%
CCN(CC)Cc1cc(C=C2C(=O)NC(=S)NC2=O)cc(OC)c1O,98.1%,107%,103%,106%,104%,104%,104%,109%,104%,117%
O=[N+]([O-])c1ccc(O)cc1Br,95.1%,93.2%,105%,92.4%,104%,44.8%,90.7%,103%,99.8%,108%
Cn1cc(-c2nonc2-c2cn(C)c3ccccc23)c2ccccc21,43.1%,81%,47%,21.2%,8.94% (active),48.8%,-20.5% (active),21.8%,28.1%,-34% (active)
N#C/C(=C\c1c(-c2ccccc2)[nH]c2ccccc12)C(N)=O,85.4%,95.1%,104%,87.4%,92.2%,65.1%,83.3%,89.5%,98.7%,92.8%
Clc1cc(Cl)c(Cl)c(-c2nnc(SCc3ccncc3Br)o2)c1,87.7%,98%,102%,82.5%,95.9%,84.4%,83.8%,153%,93.7%,110%
COc1cc(OC)c(NC(=O)c2cc3ccccc3cc2O)cc1Cl,10.7%,77%,40.2%,68.2%,11.2%,-31.2% (active),-19.9% (active),32.1%,27.4%,66.6%
O=C1c2ccccc2-c2c1c1c(=O)[nH]c3ccccc3c1n2Cc1ccccc1,63.1%,29.5%,58.4%,75.8%,58.9%,56.4%,35%,44.9%,39.7%,73.8%
Cc1cn(-c2cc(NC(=O)c3cncc(C#Cc4cnc(N)c5ncccc45)c3)cc(C(F)(F)F)c2)cn1,43.5%,45.7%,83.4%,70.9%,71.2%,43.3%,52.2%,88.1%,71.6%,28.4%
CC1(C)CC(=O)C2=C(C1)N(c1ccc(OC(F)(F)F)cc1)C(N)=C(C#N)C2c1ccc(Br)cc1F (stereo not given),75.8%,33.1%,59.1%,6.8% (active),25.3%,39.8%,88.6%,44.1%,35.7%,93.8%
Cc1ccc(Nc2cc(N)nc(N)n2)cc1Cl,87.6%,93.3%,99.8%,87.3%,103%,83.9%,87%,83.1%,87.9%,107%
CCOCCNC1=C(Cl)C(=O)c2ccccc2C1=O,80.7%,121%,108%,110%,94.9%,127%,82.9%,101%,105%,130%
CCc1ncnc2c1ccn2C(C)c1ccc(OC)c(F)c1 (stereo not given),38.9%,77.2%,79.7%,41.3%,30.8%,43.2%,43.3%,41.1%,74.9%,26.3%
CCCc1c(OC(=O)c2ccccc2)nc2[nH]c(=O)sc2c1C,99%,89.9%,101%,95.6%,103%,93.3%,87.4%,99.6%,106%,101%
O=C1NC(=O)C(Cc2ccc(OCc3ccc(-c4ccc(Cl)cc4Cl)cc3)cc2)S1 (stereo not given),46.9%,74.5%,90.8%,66.4%,58.5%,53.7%,26.8%,39.4%,63.8%,90.4%
COc1cc(OCc2cccc(Br)c2C)cc(OC)c1C=O,75.7%,29.3%,92.6%,93.5%,75.8%,90.6%,62%,76.5%,79.4%,93.4%
Nc1ncnc2c1C(c1ccccc1)c1ccc3ccccc3c1O2 (stereo not given),77.5%,77.6%,88%,68.5%,103%,45.1%,53.8%,86%,89.7%,92.8%

# Reference: PubChem BioAssay (NCI)
